Compound activity from PubChem.
A selection: hits, their analogues and other compounds. The true share with any hit is near 4.1%.
hgDAF-12 ag: activates the H. glycines DAF-12 receptor ligand-binding domain; HEK293 GAL4-hgDAF12 UAS-luciferase reporter, agonist luminescence; normalized to butyrate control; activation, % at 6.8 µM; hit rate 1.8% among 370,000; AID 687014;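 active = activation above a cutoff set at the mean of all screened compounds plus 3 SD, cut at about 10% in these data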
DAX1 inh-1: blocks DAX1 repression of SF-1 activated StAR promoter | HEK293T StAR-luciferase reporter, SF-1/DAX-1 repression relief | inhibition, % at 6.8 µM | hit rate 1.1% among 370,000 | AID 652010;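 active = inhibition above the mean over all tested compounds plus 3 SD, cut at about 3.6% in these data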;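 also: higher inhibition means more luminescence from relief of DAX-1 repression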
ssDAF-12 act: S. stercoralis DAF-12 activation, primary screen | HEK293 ssDAF-12/GRIP1 lit1-tk-luc reporter, luminescence; % of 3 µM dafachronic acid response | activation, % at 6.8 µM | hit rate 1% among 370,000 | AID 652126;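 active = activation above the mean over all tested compounds plus 3 SD, cut at about 0.9% in these data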
hcDAF12 agonist: activators of H. contortus DAF-12 nuclear receptor; HEK293 hcDAF-12 lit1-tk-luc reporter, luminescence; 0% DMSO, 100% Δ7-dafachronic acid; activation, % at 6.8 µM; hit rate 1.4% among 370,000; AID 652067;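 active = activation above the mean of all tested compounds plus 3 SD, cut at about 5.5% in these data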
DAX1 inh-2: NR0B1 (DAX1) inhibition; P51843; HEK293 Gal4-DAX1 luciferase reporter, luminescence; inhibition, % at 6.75 µM; hit rate 0.99% among 340,000;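 active = inhibition above the mean over all tested compounds plus 3 SD, cut at about 4.2% in these data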;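 also: inhibition shows as a rise in luminescence from relieved DAX1 repression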
LXR ag: counter-screen for hcDAF-12 agonists: agonists of human LXR-beta | shares compounds with hcDAF12 agonist | HEK293 Gal4-LXR tk-luc reporter, luminescence, 24 h; normalized: DMSO 0%, positive control 100% | activation, % at 6.8 µM | 3,400 tested, under 10 active;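 active = mean percent activation of the reporter above a cutoff set as the average over tested compounds plus their standard deviation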
Target sequence (P55055 whole entry, looked up, the tested form may be a part): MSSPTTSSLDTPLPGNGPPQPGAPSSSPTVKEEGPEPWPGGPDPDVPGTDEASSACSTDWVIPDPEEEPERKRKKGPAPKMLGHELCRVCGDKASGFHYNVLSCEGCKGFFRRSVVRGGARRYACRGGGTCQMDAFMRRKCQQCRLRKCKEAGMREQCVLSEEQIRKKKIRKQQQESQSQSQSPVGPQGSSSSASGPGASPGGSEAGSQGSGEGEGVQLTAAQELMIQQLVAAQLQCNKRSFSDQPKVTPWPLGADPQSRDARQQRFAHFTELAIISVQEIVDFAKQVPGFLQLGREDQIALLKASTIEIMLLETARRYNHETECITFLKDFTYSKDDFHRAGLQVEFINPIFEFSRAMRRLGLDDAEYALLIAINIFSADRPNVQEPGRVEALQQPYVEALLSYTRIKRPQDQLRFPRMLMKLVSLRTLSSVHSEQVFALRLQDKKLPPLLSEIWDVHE
hcDAF12 ag: hcDAF-12 agonism, confirmation assay; HEK293 hcDAF-12 lit1-tk-luc reporter, luminescence; % of Δ7-dafachronic acid response; activation, % at 6.8 µM; hit rate 61% among 3,400; shares compounds with hcDAF12 agonist;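 active = mean activation across triplicate tests above the threshold derived from the earlier primary screen, cut at about 5.5% in these data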
A number is an active result; - = inactive; . = no result shown.

SMILES	hgDAF-12 ag	DAX1 inh-1	ssDAF-12 act	hcDAF12 agonist	DAX1 inh-2	LXR ag	hcDAF12 ag
COc1ccc(C)cc1N(CC(=O)N1CCCC1)S(C)(=O)=O	-	-	-	-	-	.	.
CCn1c(SCC(=O)NN=Cc2cccc(OCc3ccccc3)c2)nnc1-c1ccc(OC)c(OC)c1	-	-	-	-	.	.	.
Cc1ccc(OCCNC(=O)[C@H]2O[C@@H](n3cnc4c(N)ncnc43)[C@H](O)[C@@H]2O)cc1C	-	-	-	-	.	.	.
O=C(O)c1cccc(NC(=S)NC(=O)c2ccncc2)c1	-	-	-	-	-	.	.
Cc1ccc2nc(N)nnc2c1	-	-	-	-	-	.	.
CCC(C)(C)C1CCC2(CC1)NC(=O)N(CC(=O)NCCc1c[nH]c3ccccc13)C2=O (stereo unspecified)	-	-	-	6.8	-	-	-
Cc1cccnc1C1=NOC(Cc2ccccc2)C(=O)N1C (stereo unspecified)	-	-	-	-	.	.	.
Cc1cccc(Nc2nc(-c3ccc(O)c(O)c3)cs2)n1	-	-	-	-	-	.	.
c1cncc(-c2nc3ccccc3s2)c1	-	-	-	-	-	.	.
C/C(C/C(C)=C1/SC(=S)NC1=O)=C1\SC(=S)NC1=O	-	-	-	6.8	-	-	-
CCOc1ccc(-n2c(SCc3nc4ccccc4[nH]3)nnc2-c2cccc(Cl)c2)cc1	-	-	-	-	.	.	.
CC(CCN1CCC(C(O)(c2ccccc2)c2ccccc2)CC1)Oc1ccc(OC(F)(F)F)cc1 (stereo unspecified)	-	-	-	7.5	.	-	-
C#CCOCCOCCOCCNc1nc(N2CCOCC2)nc(N2CCN(C(=O)[C@H](CCC(=O)O)n3cc(C(N)CO)nn3)CC2)n1 (stereo partly specified)	-	.	-	-	.	.	.
O=C(N[C@H](C(=O)N1CCC[C@H]1C(=O)NCc1ccccc1)C1CCCCC1)c1ccc(Cl)cc1Cl	-	-	-	-	.	.	.
COc1ccc(CCNC(=O)COC(=O)C23CC4CC(CC(C4)C2)C3)cc1	-	-	-	6.8	-	-	-
COc1cc(NC(=O)c2cc(-c3ccco3)on2)c(OC)cc1Cl	-	-	-	6.6	-	-	7.7
COc1ccc(C2CCCCCN2C(=O)C2CCN(S(=O)(=O)c3ccc(C)cc3)CC2)cc1 (stereo unspecified)	-	-	-	-	-	.	.
CCOC(=O)c1cccc(-c2cc(C(=O)OC)c3n(c2=O)CCC3)c1	-	-	-	-	.	.	.
CCOC(=O)C1=CCN(S(=O)(=O)c2ccc(Cl)cc2)C1c1ccc(Br)cc1 (stereo unspecified)	-	-	-	-	.	.	.
Cc1[nH]c2ccccc2c1C1=NNC(=Nc2ccc(F)cc2)SC1	-	-	-	7.1	4.4	-	-
Cc1cnc(C(=O)OCC(=O)c2c[nH]c3ccccc23)cn1	-	-	-	-	-	.	.
COC(=O)[C@]12C[C@H](CC(=O)N3CCCCC3)C(=O)N(Cc3ccco3)C1=C[C@H](C(C)(C)C)O[C@@H]2C	-	-	-	-	.	.	.
O=C(NCc1ccc(F)c(F)c1)C1CCC(CNS(=O)(=O)c2cccc3cccnc23)CC1 (stereo unspecified)	-	-	-	-	.	.	.
CCOC(=O)C(=NCC1CCCO1)NNc1cc(Cl)ccc1Cl (stereo unspecified)	-	-	-	7.5	-	-	-
COc1ccc(-c2nn(-c3ccccc3)cc2C2CC(c3cccs3)=NN2C(=O)CCC(=O)O)cc1 (stereo unspecified)	-	-	-	-	-	.	.
SMILES	hgDAF-12 ag	DAX1 inh-1	ssDAF-12 act	hcDAF12 agonist	DAX1 inh-2	LXR ag	hcDAF12 ag
CC(=O)NCCC(=O)N1CCc2c([nH]c3ccccc23)C1c1cccc(C)c1 (stereo unspecified)	-	-	-	7.1	-	-	7.6
CCOc1ccc(-n2nc3cc(C)c(N)cc3n2)cc1	12	-	1.8	7.5	-	-	8.8
COc1ccc(C(=O)CC2(O)C(=O)N(CN3CCOCC3)c3ccc(Br)cc32)cc1 (stereo unspecified)	-	-	-	-	.	.	.
COC(=O)CN(C)C(=O)c1ccccc1OC1CCN(S(C)(=O)=O)CC1	-	-	-	-	-	.	.
COc1cc(/C=N/Nc2ccc3ccccc3c2)ccc1OC(=O)c1ccco1	-	-	-	6.8	-	-	7.5
CC(=O)NCCNc1nc2c(-c3cccc(C(F)(F)F)c3)nnn2c2ccccc12	-	-	-	-	-	.	.
COc1ccc(C(CNC(=O)c2ccc(NS(=O)(=O)c3ccc(F)c(C)c3)cc2)N2CCCC2)cc1 (stereo unspecified)	-	-	-	-	-	.	.
COC(=O)[C@]12C[C@H](CC(=O)N3CCCCC3)C(=O)N(Cc3ccc(Cl)cc3Cl)C1=C[C@H](C1CCCC1)O[C@@H]2C	-	-	-	-	.	.	.
O=C(O)c1cc(-c2ccc(-c3ccc(F)cc3)o2)nc2ccccc12	11.1	-	-	12.7	-	-	6.8
CNS(=O)(=O)c1ccc(NC(=O)c2cnn3c(C(F)F)cc(-c4ccccc4)nc23)cc1	-	-	-	-	-	.	.
O=C1CCC(=O)N1c1ccc(-c2nc3ccccc3s2)cc1	-	-	-	7.3	-	-	9.5
CC(C)C(C(=O)Nc1ccccc1F)N1C(=O)c2ccccc2C1=O (stereo unspecified)	-	-	2.1	8.0	-	-	-
CC(=O)N[C@H](Cc1c[nH]c2ccccc12)C(=O)O	-	-	-	8.2	-	-	-
O=C(NC(=S)Nc1ccc(O)cc1)C1CCCC1	-	-	-	-	-	.	.
COc1ccc2sc3ccccc3c(=O)c2c1	-	-	-	-	-	.	.
CCOc1ccc(NC(=O)C(C)Oc2ccccc2C(=O)Nc2ccc(C)c(Cl)c2)cc1 (stereo unspecified)	-	-	-	7.0	-	-	7.4
O=C(NN=C(Cc1ccccc1)Cc1ccccc1)c1ccc(F)cc1	-	-	-	6.8	-	-	-
COc1ccc(/C=C2\Oc3ccccc3C2=O)cc1	10.4	-	-	7.2	-	-	-
Cc1cccc(/C=N/NC(=O)c2ccc(F)cc2)n1	-	-	-	-	-	.	.
Cc1cccc(-n2c(C)cc(/C=N\NC(=O)c3ccco3)c2C)c1	-	-	-	-	-	.	.
Cc1ccc(Nc2ncc3c(n2)CC(C)CC3=O)c(C)c1 (stereo unspecified)	-	-	-	7.1	-	-	-
CCc1ccc(N2NC(=O)/C(=C/C=C/c3ccco3)C2=O)cc1	-	-	-	7.7	-	-	-
Cc1ccc(NC(=S)Nc2ccccn2)c(C)c1	-	-	-	7.2	-	-	8.7
O=C1c2ccccc2CC1Sc1nnc(-c2ccccn2)o1 (stereo unspecified)	-	-	-	6.7	-	-	-
CC(=O)NNc1nc2ccccc2s1	-	-	-	-	-	.	.
CCC(=O)N(CC)Cc1cc(=O)[nH]c2ccccc12	-	-	-	6.8	-	-	-
